# Literature values, collected in PubChem BioAssay AID977608.
# Among all 4,300 compounds or so, about 4,300 (100%) were called active. No cut-off is given here; in the data, nearly all actives have IC50 up to about 1400 µM. So high a share suggests a set chosen from earlier hits. The list shows a part of the results.
# Experiment: protein-ligand inhibition affinities from structures – PDB-derived complexes (AID 977608)
structure (smiles),measurement,setting,value
O=C(NO)c1ncc(-c2ccccc2Cl)o1,IC50,"literature IC50, protein: METHIONINE AMINOPEPTIDASE, PDB entry 4a6w",1900 nM (active)
Cc1ccc(OC[C@@H](O)CNC2Cc3ccccc3C2)cc1C,IC50,"literature IC50, protein: Endochitinase CTS1, PDB entry 4txe",2400 nM (active)
C1=CC1c1[nH]nc2nccc(-c3ccco3)c12,IC50,"literature IC50, protein: CHECKPOINT KINASE 2, PDB entry 4bdj",7200 nM (active)
O=C(NCc1ccc(S(=O)(=O)C2CCN(C3CCOCC3)CC2)cc1)n1cc2ccncc2c1,IC50,"literature IC50, protein: Nicotinamide phosphoribosyltransferase, PDB entry 4kfp",10 nM (active)
C[C@H](C(=O)O)c1ccc2c(c1)[nH]c1ccc(Cl)cc12,IC50,"literature IC50, protein: Fatty-acid amide hydrolase 1, PDB entry 4do3",79000 nM (active)
Nc1nc(Nc2ccc(S(N)(=O)=O)cc2)sc1C(=O)Nc1c(F)cccc1F,IC50,"literature IC50, protein: Cyclin-dependent kinase 2, PDB entry 3r9h",100000 nM (active)
Nc1nc(Nc2ccc(S(N)(=O)=O)cc2)sc1C(=O)Nc1cccc(F)c1,IC50,"literature IC50, protein: Cyclin-dependent kinase 2, PDB entry 3r9d",71000 nM (active)
Nc1nc(Nc2ccc(S(N)(=O)=O)cc2)sc1C(=O)Nc1cc(F)cc(F)c1,IC50,"literature IC50, protein: Cyclin-dependent kinase 2, PDB entry 3r9o",100000 nM (active)
Oc1ccc(Nc2nc(-c3ccc(Cl)cc3)cs2)cc1,IC50,"literature IC50, protein: Sphingosine kinase 1, PDB entry 3vzd",500 nM (active)
Cc1nc2ccc(Br)cc2c(-c2ccc(Cl)cc2)c1[C@H](OC(C)(C)C)C(=O)O,IC50,"literature IC50, protein: Gag-Pol polyprotein (A128T mutation), PDB entry 4gvm",780 nM (active)
same,IC50,"literature IC50, protein: Gag-Pol polyprotein, PDB entry 4gw6",630 nM (active)
NC(N)c1ccc(CNC(=O)[C@@H]2CCN2C(=O)[C@H](NCC(=O)O)C2CCCCC2)cc1,IC50,"literature IC50, protein: bovine trypsin, PDB entry 1k1p",11.9 nM (active)
CNC(=O)[C@H](Cc1cnc[nH]1)NC(=O)CN(CCCc1ccccc1)CC(=O)O,IC50,"literature IC50, protein: human insulin degrading enzyme (ide), PDB entry 4gs8",100 nM (active)
O=c1ccn([C@H]2C[C@H](O)[C@@H](CO[P+](O)(O)N[P+](O)(O)O[P+](O)(O)O)O2)c(=O)[nH]1,IC50,"literature IC50, protein: Human dUTPase, PDB entry 3ehw",15200 nM (active)
O=c1ccn([C@@H]2O[C@H](CO[P+](O)(O)O[P+](O)(O)O)[C@@H](O)[C@H]2O)c(=O)[nH]1,IC50,"literature IC50, protein: human O-GlcNAc transferase and a thioglycopeptide, PDB entry 4gz3",1800 nM (active)
COc1cc(Nc2ncc(F)c(Nc3ccc4c(n3)N(CO[P+](O)(O)O)C(=O)C(C)(C)O4)n2)cc(OC)c1OC,IC50,"literature IC50, protein: Bromodomain-containing protein 4 BRD4-1, PDB entry 4o75",21000 nM (active)
Cc1noc(C)c1-c1ccc2c(Nc3ccccc3C(C)(C)C)c(C(=O)O)cnc2c1,IC50,"literature IC50, protein: BROMODOMAIN-CONTAINING PROTEIN 4, PDB entry 4bw1",1260 nM (active)
COc1nc2c(Nc3ccccc3C(C)(C)C)c(C(=O)O)cnc2cc1-c1c(C)noc1C,IC50,"literature IC50, protein: BROMODOMAIN-CONTAINING PROTEIN 4, PDB entry 4bw3",500 nM (active)
Cc1noc(C)c1-c1ccc2c(Nc3ccccc3C(C)(C)C)c(C(=O)O)cnc2n1,IC50,"literature IC50, protein: BROMODOMAIN-CONTAINING PROTEIN 4, PDB entry 4bw2",6310 nM (active)
COc1cc(OC)nc(C2CCCCC2C(=O)NCc2ccc(Cl)c(Cl)c2)n1 (configuration not stated),IC50,"literature IC50, protein: Phosphopantetheine adenylyltransferase, PDB entry 4nat",330 nM (active)
CCc1cc(Sc2ncc(C(=O)O)[nH]2)nc([C@H]2CCCC[C@@H]2C(=O)NCc2ccc(Cl)c(Cl)c2)n1,IC50,"literature IC50, protein: Phosphopantetheine adenylyltransferase, PDB entry 4nah",490 nM (active)
CCc1cc(-c2nc(O)c(C(N)=O)c(=O)[nH]2)nc([C@H]2CCCC[C@@H]2C(=O)NCc2ccc(Cl)c(Cl)c2)n1,IC50,"literature IC50, protein: Phosphopantetheine adenylyltransferase, PDB entry 4nau",0.87 nM (active)
N[C@@H](C(=O)O)[C@H](O)[C@@]1(C(=O)O)CC[C@H](C[C@H](NC(=O)c2cc(Cl)c(O)c(Cl)c2)C(=O)O)N1,IC50,"literature IC50, protein: Glutamate receptor 2, PDB entry 4gxs",100000 nM (active)
OS(O)(O)c1cc(N=C=S)ccc1/C=C/c1ccc(N=C=S)cc1S(O)(O)O,IC50,"literature IC50, protein: human soluble Adenylyl Cyclase TYPE 10, PDB entry 4clz",43000 nM (active)
O=C(NCCCNCc1cc(Cl)cc(Cl)c1)Nc1ccccc1O,IC50,"literature IC50, protein: Trypanosoma brucei methionyl-tRNA synthetase, PDB entry 4mw0",39 nM (active)
CC[C@H](C)[C@H](NC(=O)[C@H](CC(N)=O)NC(=O)[C@H](Cc1ccccc1)NC(=O)[C@H](Cc1c[nH]c2ccccc12)NC(=O)[C@H](CC(N)=O)NC(C)=O)C(=O)N[C@H](C(=O)N[C@@H](CC(N)=O)C(=O)N[C@]1(C)CCCCCC[C@@](C)(C(=O)N[C@H](C(=O)N[C@@H](CCCCN)C(=O)N[C@@H](CCCCN)C(=O)N[C@@H](CCCCN)C(=O)N[C@@H](CCCCN)C(=O)O)[C@@H](C)CC)NC(=O)[C@H](Cc2c[nH]c3ccccc23)NC(=O)[C@H](CC(C)C)NC1=O)[C@@H](C)O,IC50,"literature IC50, protein: HIV-1 neutralizing antibody 4E10 Fab, PDB entry 4nhc",46 nM (active)
CC[C@H](C)[C@H](NC(=O)[C@H](CC(N)=O)NC(=O)[C@H](Cc1ccccc1)NC(=O)[C@H](Cc1c[nH]c2ccccc12)NC(=O)[C@H](CC(N)=O)NC(C)=O)C(=O)N[C@H](C(=O)N[C@@H](CC(N)=O)C(=O)N[C@]1(C)CCCCCC[C@@](C)(C(=O)N[C@H](C(=O)N[C@@H](CCNC(=O)CNC(=O)[C@@H](N)CO[P+](O)(O)O)C(=O)N[C@@H](CCCCN)C(=O)N[C@@H](CCCCN)C(=O)N[C@@H](CCCCN)C(=O)O)[C@@H](C)CC)NC(=O)[C@H](Cc2c[nH]c3ccccc23)NC(=O)[C@H](CC(C)C)NC1=O)[C@@H](C)O,IC50,"literature IC50, protein: HIV-1 neutralizing antibody 4E10 Fab, PDB entry 4ngh",30 nM (active)
